# Experimental data reported in PubChem BioAssay AID1861 (The Scripps Research Institute Molecular Screening Center, 2009).
# In all, about 290,000 compounds went through this assay and about 3,100 (1.1%) were called active. The sample as a whole holds a higher share of actives than the screen did. Values without a mark were called inactive. Rule as the data show it: active = inhibition above about 16% (passing the limit was not always enough); inactive = the rest.
# Target: Neuropeptides B/W receptor type 1 (Homo sapiens) (UniProt P48145)
# Assay: blockers of human neuropeptide B/W receptor 1 – cell-based, fluorescence, single concentration, primary screen (AID 1861);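 also: cells stimulated with the agonist NPW; 0% = agonist with vehicle and 100% = vehicle without agonist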
# Settings: GPR7-expressing cells, fluorescence antagonist assay; at 4.4 µM; hits give high values
# Chain of Neuropeptides B/W receptor type 1 (Homo sapiens) (P48145 whole entry, looked up): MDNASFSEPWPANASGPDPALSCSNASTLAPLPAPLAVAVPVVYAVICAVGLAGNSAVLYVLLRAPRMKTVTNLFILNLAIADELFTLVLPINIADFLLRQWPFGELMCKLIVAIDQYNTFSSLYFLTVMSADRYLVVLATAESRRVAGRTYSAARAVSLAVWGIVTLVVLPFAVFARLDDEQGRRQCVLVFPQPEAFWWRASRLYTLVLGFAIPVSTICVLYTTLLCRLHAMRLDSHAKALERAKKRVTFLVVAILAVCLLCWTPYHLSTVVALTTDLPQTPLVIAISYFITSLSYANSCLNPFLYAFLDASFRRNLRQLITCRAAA
row,Compound,inhibition
1,Cc1c(Oc2cc(NN3CCCCC3)c([N+](=O)[O-])cc2[N+](=O)[O-])cccc1[N+](=O)[O-],-6.67%
2,COc1ccc(CNCCc2ccc3c(c2)OCO3)c(OC)c1OC,18.9%
3,Cc1ccnc(-n2c(C)cc(/C=C3\C(=O)NC(=S)N(C)C3=O)c2C)c1,-2.63%
4,CCC(C)n1c(O)c(/C=N/Nc2nc3c(c(=O)n(C)c(=O)n3C)n2C)c(=O)[nH]c1=S (stereo not given),-8.09%
5,COc1cc2nc(N3CCN(C(=O)[C@@H]4CCCO4)CC3)nc(N)c2cc1OC,-11.2%
6,CCN1CCN(Cc2cc(OC)c3c(c2)OCO3)CC1,-5.46%
7,CCOc1ccc(-c2cc(C)[n+](CCN(CC)CC)c(-c3ccc(OCC)cc3)c2)cc1,24.6% (active)
8,CCCCCCN=C(CC)c1c(O)n(CCCC)c(=O)[nH]c1=O,-13.1%
9,CN1CCC(OC(=O)c2cccc(F)c2)CC1,1.33%
10,COc1ccc(Br)cc1CNCCc1cccc(Cl)c1,35.6% (active)
11,CCOC(=O)C1(CCc2ccccc2)CCN(Cc2ccco2)CC1,-1.12%
12,COC(=O)N(c1ccc(OC)cc1)P1(=S)OCCC(C)O1 (stereo not given),-1.86%
13,CSc1ccc(C(=O)C2CCCN(Cc3ccn[nH]3)C2)cc1 (stereo not given),5.68%
14,COc1ccc(CNCCc2c[nH]c3ccccc23)cc1OC,3.96%
15,CCOC(=O)C1(Cc2ccc(Cl)cc2)CCN(C(C)CCn2cccn2)CC1 (stereo not given),37.6% (active)
